Screening data: PubChem, National Center for Advancing Translational Sciences (NCATS)
G9a inh: qHTS Assay for Inhibitors of Histone Lysine Methyltransferase G9a; G9a H3K9 monomethylation, AlphaScreen, 2 h; Potency, µM (doses to about 102 µM), for inactives: top-dose activity, negative = inhibition, hits mostly inhibitors; hit rate 8.8% among 350,000; note: % is set by controls: 0 for no effect and ±100 for the full control effect; nearly all actives have a fitted effect of over 75% in size
Target sequence (Q96KQ7 913-1193 limits assumed): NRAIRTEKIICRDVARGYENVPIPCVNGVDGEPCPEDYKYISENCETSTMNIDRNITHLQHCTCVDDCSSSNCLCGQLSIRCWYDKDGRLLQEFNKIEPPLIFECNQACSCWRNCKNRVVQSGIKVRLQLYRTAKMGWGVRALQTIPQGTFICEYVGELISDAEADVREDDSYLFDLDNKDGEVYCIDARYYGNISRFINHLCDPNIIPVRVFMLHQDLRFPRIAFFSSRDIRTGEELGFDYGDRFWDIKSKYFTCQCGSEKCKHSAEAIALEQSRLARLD
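Enzyme 20 nM + cpd, 15 min RT; add b-H3K9 pep 500 nM / SAM 20 uM; 2 h RT; anti-H3K9me1 Ab 0.5 ug/mL + SA donor / anti-rabbit acceptor beads 20 ug/mL each, 10 min; AlphaScreen read.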
PLK1 PBD block: qHTS for Inhibitors of PLK1-PDB (polo-like kinase 1 - polo-box domain): Primary Screen | Serine/threonine-protein kinase PLK1 (Homo sapiens), P53350 | Plk1 PBD binding of FITC phosphopeptide, fluorescence polarization | Potency, µM, for inactives: max response, negative = inhibition, hits mostly inhibitors | hit rate 2.8% among 360,000 | AID 720504, 2013; note: series mostly up to about 57 µM; % is set by controls: 0 for no effect and ±100 for the full control effect; nearly all actives have a fitted effect of over 65% in size
JMJD2A Tudor: qHTS Assay for Inhibitors of JMJD2A-Tudor Domain; AID 504339, 2011; hit rate 4.4% among 390,000; AlphaScreen JMJD2A-Tudor / H3K4me3 peptide binding; Potency, µM (top dose mostly 114 µM), for inactives: at the highest dose activity change, negative = inhibition, actives largely listed as inhibitors; Lysine-specific demethylase 4A (Homo sapiens), O75164; note: % is set by controls: 0 for no effect and ±100 for the full control effect; nearly all actives have a fitted effect of over 50% in size
BAZ2B block: qHTS Assay for Inhibitors of BAZ2B; hit rate 4.4% among 360,000; AlphaScreen BAZ2B-H3K14Ac peptide displacement; AID 504333, 2011; Potency, µM (titrated, usually from 114 µM), inactives show top-dose activity change, negative = inhibition, most hits filed as inhibitors; note: % is set by controls: 0 for no effect and ±100 for the full control effect; nearly all actives have a fitted effect of over 60% in size
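Complex of BAZ2B and biotin-H3K14Ac (50 nM apiece) forms over 30 min at RT, then faces library compounds up to 110 uM for another 30 min; AlphaScreen beads added, 20 min dark incubation, luminescence read.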
Sfp PPTase inh: qHTS Assay for Inhibitors of Bacillus subtilis Sfp phosphopantetheinyl transferase (PPTase). hit rate 3.5% among 310,000. AID 1490, 2009. Potency, µM, inactives show largest response in the series, negative = inhibition, usual class: inhibitors. Biochemical Sfp PPTase activity, qHTS;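 note: the enzyme is Sfp with the accession as filed and its product quenches rhodamine fluorescence; 0% = enzyme reaction without inhibitor and -100% = no enzyme wells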
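After 15 min at room temperature with compound, 15 nM Sfp received 5 uM rhodamine-CoA plus 12.5 uM BHQ-2-ybbR (50 mM Hepes pH 7.6, 10 mM MgCl2). Rate came from the fluorescence difference over 30 min, ex 525/em 598 nm.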
HP1b chromo inh: HTS for Inhibitors of HP1-beta Chromodomain Interactions with Methylated Histone Tails. Chromobox protein homolog 1 (Homo sapiens), P83916. AlphaScreen HP1-beta / biotin-H3K9me3 peptide binding. Potency, µM (series often up to 114 µM), without a hit: at the highest dose activity change, negative = inhibition, usual class: inhibitors. hit rate 0.56% among 390,000. AID 540317, 2011; note: nearly all actives have a fitted effect of over 70% in size
Target sequence (P83916 whole entry, looked up): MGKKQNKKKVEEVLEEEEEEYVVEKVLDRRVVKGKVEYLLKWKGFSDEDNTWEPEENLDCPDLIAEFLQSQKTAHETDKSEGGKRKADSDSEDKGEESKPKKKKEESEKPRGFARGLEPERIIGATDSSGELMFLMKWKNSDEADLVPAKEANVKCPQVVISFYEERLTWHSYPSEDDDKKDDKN
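Compound inhibition of the preformed complex between 50 nM HP1-beta and 50 nM biotinylated H3K9me3 peptide was read by AlphaScreen. Buffer was PBS pH 7.4 with 0.01% Tween-20. Incubations ran 30 min at room temperature, with 10 ug/mL donor/acceptor beads.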
The depositor's hits bear a star; ? = inconclusive; nt = no result given; ! = a repeat was not active; [ ] = dose if it differs, or a comment. In the library only some 12% were active in any assay of this set; here they are far more common. Calls come from the whole dose curve; as a rule, active = well fitted curve in the direction sought with a large enough effect; inconclusive = small, poorly fitted or top-dose-only effect, or another doubt; inactive = no such curve, though single readings can be large; an effect the other way counts as inactive or inconclusive. Potency is the fitted concentration of half-maximal effect.

SMILES | G9a inh | PLK1 PBD block | JMJD2A Tudor | BAZ2B block | Sfp PPTase inh | HP1b chromo inh
C/C(=N\NC(=S)Nc1ccccc1)C1Cc2ccccc2C(=O)O1 (centres undefined) | nt | -24% | -34% | ? | 22µM* | -5%
CCOC(=O)c1nn(-c2ccccc2)c(=O)c2c(NC(C)=O)scc12 | -46% | -10% | -11% | nt | 16% | 23%
CSc1n[nH]c2nc3c(c(=O)n12)C1(CCCC1)Cc1ccccc1-3 | -35%[59 µM] | ? | 1% | -3% | 17% | 35%
CC(C)(C)c1ccc(C2=NC(C)(C)N(CC(=O)Nc3ccc(F)c(F)c3)C2=O)cc1 | 5%[59 µM] | nt | -3% | -6% | nt | 36%
CCOc1ccccc1NC(=O)N1CCN(Cc2nc3ccc(C)cc3o2)CC1 | -5%[12.7 µM] | nt | 11% | -19% | nt | 19%
CC(=O)Oc1ccc(C(=O)COC(=O)CNC(=O)COc2ccccc2C)cc1 | nt | nt | -5%[57.1 µM] | nt | nt | 10%[57 µM]
CCS(=O)(=O)c1ccc2oc(Nc3ccc(C(C)C)cc3)nc2c1 | 1.8µM* | 2.7µM* | ? | -35% | 18µM* | 16µM*
C/C(=N\NC(=S)Nc1ccccc1C)C1Cc2ccccc2C(=O)O1 (centres undefined) | 50µM* | -15% | -31% | -26% | -11% | 11%
Cc1cc(C(=O)NCc2ccccc2Cl)n(-c2ccccc2)n1 | 10% | 27µM* | ? | 1% | 13% | -3%
Cc1oc(-c2ccc3ccccc3c2)nc1CN(C)C(C)c1ccncn1 (centres undefined) | ? | 0% | ? | -30% | 22µM* | -6%
COc1ccc(-c2cnc(-c3cccnc3)o2)cc1 | nt | nt | nt | nt | -6% | nt
Clc1ccc(CN2CCc3c([nH]c4ccccc34)C2)cc1Cl | 28µM* | ? | 16µM* | 32µM* | ? | ?
COc1cccc(OCc2nnc(SCC(=O)N3c4ccccc4Sc4ccc(Cl)cc43)o2)c1 | 28µM* | ? | 8% | -6% | 11% | -17%
O=C(O)c1ccccc1NC(=O)C1CCCO1 (centres undefined) | -26%[59 µM] | -4% | -8% | -20% | 9% | 13%
O=C(c1ccccc1)c1c(O)cc(-c2ccccc2)oc1=O | ? | -13% | ? | 56µM* | 13% | ?
CC(C)N(C(=O)CSc1nc2ccc(Cl)cc2[nH]1)c1ccccc1 | ? | nt | -13% | 5% | nt | 67%
Cc1cc(C)n(CC(O)Cn2c3ccccc3c3ccccc32)n1 (centres undefined) | 15%[12.7 µM] | -7% | -13% | -16% | 50µM* | 26%
Nc1nc(-c2ccc3c(c2)CCC(=O)N3)cs1 | 45µM* | -7% | -12% | -18% | 40µM* | 26%
CCOC(=O)CNC(=O)CSc1ncnc2c1cnn2-c1ccc(Cl)cc1 | 4%[59 µM] | 24µM* | ? | nt | 4% | -10%
CCOc1ccc(N(Cc2ccccc2)C(=O)c2nc(SC)ncc2Cl)cc1 | 2%[59 µM] | nt | -1% | 7% | nt | 38%
CCn1c(SCc2ccc(Cl)c(Cl)c2)nnc1C(C)NC(=O)c1ccc(OC)cc1 (centres undefined) | 22%[59 µM] | 4% | -13% | ? | 27% | 12%
COc1ccccc1-c1cncnc1NCCNC(C)=O | -4%[0.501 µM] | nt | nt | nt | 79µM* | nt
COc1ccc(NC(=O)c2c(NC(=O)c3cccc(C)c3)sc3c2CCC3)cc1 | -18%[59 µM] | nt | 12% | 3% | nt | 54%
C[C@@]12C(=O)Nc3ccc(F)cc3C(=O)N1[C@H]1c3cc(Cl)ccc3OC[C@@H]1[C@@H]2c1ccccc1 | nt | 6% | -32% | nt | nt | 3%
COc1ccc(S(=O)(=O)n2nc(-c3ccco3)nc2NCc2ccc(OC)c(OC)c2)cc1 | ? | nt | -36% | -35% | nt | -6%
SMILES | G9a inh | PLK1 PBD block | JMJD2A Tudor | BAZ2B block | Sfp PPTase inh | HP1b chromo inh
COc1cc(/C=C2\SC(c3ccccc3)=NC2=O)cc(Cl)c1O | -157%[59 µM] | 11µM* | 6.3µM* | 35µM* | 7.9µM* | 13µM*
CCCCOc1ccc(CSC(CC(=O)O)C(=O)O)cc1 (centres undefined) | ? | -4% | -13% | 10% | 2% | 40%
C=CCc1c(C)nc(C)nc1N/N=C/c1ccccc1O | -12%[12.7 µM] | 5% | ? | 50µM* | -25% | 14%
COc1cc(SC)ccc1C(=O)NC1CCCCC1 | 1.1µM* | -4% | 8% | 3% | -1% | 36%
Cc1nc(C)c(-c2csc(Nc3ccc(O)cc3C)n2)s1 | -1%[59 µM] | 27µM* | -30% | -5% | 23% | 15%
COc1ccccc1N(CC(=O)N/N=C(\C)c1ccc(F)cc1)S(=O)(=O)c1ccccc1 | 16%[12.7 µM] | -8% | -2% | -4% | nt | 22%
CCN1CCN(CC(O)COc2ccc(Cl)cc2)CC1 (centres undefined) | -44%[59 µM] | -10% | ? | ? | -3% | 40%
COC/C=C/C1=CC2=CC(=O)C(C)(OC(=O)c3cccs3)C(=O)C2=CO1 (centres undefined) | nt | nt | nt | nt | -8% | nt
Cc1cc(NS(=O)(=O)c2ccc(NC(=S)NC(=O)c3cccnc3)cc2)no1 | 45µM* | -14% | 32µM* | ? | -5% | 7%
O=C(N/N=C/C(Cl)=C/c1ccc([N+](=O)[O-])cc1)C(=O)Nc1cccc(C(=O)O)c1 | ? | -7% | ? | 56µM* | -29% | 7%
COc1ccc2nc(N3C(=O)C(O)=C(C(=O)c4ccco4)C3c3ccc(C)o3)sc2c1 (centres undefined) | 25µM* | 19µM* | ? | 45µM* | nt | -23%
CN1CCN(c2ccc(NC(=O)c3ccc4ccccc4c3)cc2)CC1 | 8% | -12% | -22% | ? | -15% | 9%[57 µM]
Cc1ccc(C(=O)NC(=S)NCc2ccco2)cc1 | 45µM* | ? | ? | ? | -23% | -14%
